# Source: PubChem BioAssay AID504444 (National Center for Advancing Translational Sciences (NCATS), 2011)
# Among all 360,000 compounds or so, about 7,500 (2.1%) were called active. About 20% were inconclusive and are not listed. The call rests on the fitted dose curve; in most records, active means well fitted inhibition curve with a large enough effect; inconclusive means small, poorly fitted or top-dose-only effect, or effect the other way; inactive means flat fitted curve, though single readings scatter. This excerpt belongs to a sample that is enriched for actives.
# Test: Nrf2 qHTS screen for inhibitors; further: nearly all actives have a fitted effect of over 60% in size
# Conditions: A549 ARE-Fluc reporter, luciferase luminescence, 18-24 h; series mostly up to 46 µM; activity change, negative = inhibition: at the top concentration
# In short: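 A549 ARE_Fluc cells (5000/well, 5% FBS OPTI-MEM) pre-incubated 2 h, then treated with compounds 18-24 h at 37C/5% CO2 in concentration-response. CellTiter-Fluor viability read first; BugLite luciferase luminescence after 15 min at room temperature gives Nrf2 activity.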
# On the % scale 0 is the no-effect control and ±100 the full control effect; potency means the concentration at half of the fitted maximal effect.
SMILES,"activity change, negative = inhibition",Potency
CN(C)CCNC(=O)c1ccc(Cl)c2cc3ccccc3nc12,,18.4 µM (active)
CN(CC(=O)Nc1ccc(OC(F)F)cc1)S(=O)(=O)/C=C/c1ccccc1,-13.5% (inactive),
Fc1ccc2[nH]c3c(N4CCSCC4)ncnc3c2c1,,18.4 µM (active)
COc1ccc(C2Nc3cccc(OC)c3C(=O)N2Cc2ccccc2)cc1COc1ccc(NC(C)=O)cc1 (stereo not drawn),-11.2% (inactive),
COc1ccc(-c2nc(CN3CCC(C(=O)NCCN(CC(C)C)CC(C)C)CC3)c(C)o2)cc1OC,1.5% (inactive),
COc1ccc(C2Nc3ccc(NC(=O)COC(C)=O)cc3C(=O)N2Cc2ccccc2)cc1COc1ccc(NC(C)=O)cc1 (stereo not drawn),-7.8% (inactive),
O=C(NNS(=O)(=O)c1ccc(F)cc1)c1ccc([N+](=O)[O-])cc1Cl,5.13% (inactive),
Cc1nc2nc(SCC(=O)N(Cc3ccccc3)C(C)C)nn2c(C)c1Cc1ccccc1Cl,8.79% [at 9.27 µM] (inactive),
O=C(Nc1nnc(-c2ccccc2)o1)c1cccc(S(=O)(=O)N2CCOCC2)c1,,20.6 µM (active)
Cn1nccc1CNC(=O)c1ccnn1C,-3.22% (inactive),
CCOC(=O)C/C(C)=N\Nc1ccc([N+](=O)[O-])cc1[N+](=O)[O-],-12.2% (inactive),
CC(=O)Nc1cccc(-c2nc3ccccc3s2)c1C,,7.31 µM (active)
CC(=O)c1ccc(OCC(O)CN2CCN(S(=O)(=O)c3cccc(Br)c3)CC2)cc1 (stereo not drawn),-24.4% (inactive),
COc1ccc(S(=O)(=O)Nc2ccc3cn[nH]c3c2)cc1[N+](=O)[O-],6.63% (inactive),
CCN1C(=O)/C(=C\N2CCN(c3cccc(Cl)c3)CC2)SC1=S,14.6% (inactive),
CCOc1ccc(S(=O)(=O)N2CCN(C(=S)NCC3CCCO3)CC2)cc1 (stereo not drawn),-33.1% (inactive),
CC1CCN(S(=O)(=O)c2ccc(NC(=O)C3CC(=O)N(c4ccccc4)C3)cc2)CC1 (stereo not drawn),,6.51 µM (active)
CC1Cc2ccccc2N1S(=O)(=O)c1cccc(C(=O)NCC(c2ccco2)N2CCCC2)c1 (stereo not drawn),2.2% (inactive),
Cc1nn(Cc2ccccc2)c2c1C(c1ccccc1)C(C#N)=C(N)O2 (stereo not drawn),-4.1% (inactive),
COC(=O)c1ccccc1NC(=O)Cn1c(=O)cc(C)c2c(C)nn(-c3cccc(Cl)c3C)c21,19.2% (inactive),
Cc1ccc(NC(=O)CSc2cccc3cccnc23)c(C)c1,0.544% (inactive),
Cc1ccc(OCCSc2nc(C)c(Cc3ccccc3)c(=O)[nH]2)cc1,7.59% (inactive),

SMILES,"activity change, negative = inhibition",Potency
CC(=O)NCc1ccc(-c2csc(NC(=O)CCCc3nc4ccccc4c(=O)[nH]3)n2)cc1,4.73% (inactive),
Cc1cc(C(=O)N/N=C/c2cc([N+](=O)[O-])cc(C)c2O)n[nH]1,-24.2% (inactive),
COc1ccc(-c2nc(=N)sn2-c2ccccc2)cc1,24% (inactive),
Cc1ccc(C(=O)NC2CCN(C#N)CC2)cc1,7.04% (inactive),
COc1cc(C2c3c(oc4ccccc4c3=O)C(=O)N2c2nc(C)c(C)s2)ccc1O (stereo not drawn),-0.391% (inactive),
CC1CCCCC1NC(=O)NC(=O)COC(=O)C1=NN(c2ccccc2)C(=O)CC1 (stereo not drawn),-3.54% (inactive),
NC(=O)c1c(NC(=O)CSc2nc(N)cc(=O)[nH]2)sc2c1CCCC2,1.73% (inactive),
CC(C)N(C(=O)COC(=O)c1ccccc1C(=O)N1CCN(c2ccc(F)cc2)CC1)C(C)C,-8.91% (inactive),
CC(C)(C)C(=O)Nc1ccc(C(=O)N/N=C/c2ccccc2OC(=O)c2ccc(Cl)cc2Cl)cc1,,13 µM (active)
CC1CCCCN1CCCNc1ccc(C(CC(N)=O)NC(=O)c2ccccc2)cc1[N+](=O)[O-] (stereo not drawn),-0.271% (inactive),
CCOc1ccc(NC(=S)N2CCC(NC(=O)c3ccccc3)CC2)cc1,2.87% (inactive),
CCCOC(=O)c1cc2ccccc2oc1=O,-4.8% (inactive),
Cc1ccc(C)c(N2CCN(C(=O)CCc3nc(-c4cccc(C(F)(F)F)c4)no3)CC2)c1,-25.2% (inactive),
CCOC(=O)c1cccc(NC(=O)C(Cc2ccccc2)NS(=O)(=O)c2cccc3nsnc23)c1 (stereo not drawn),24.3% (inactive),
Cc1nn(-c2ccccc2)c(C)c1NC(=O)COc1ccc(Cl)cc1Cl,,16.4 µM (active)
COc1ccccc1C(=O)Nc1c(C(=O)N(C)Cc2ccccc2)sc2nc(C)c(Cl)c(C)c12,,14.6 µM (active)
CCC1CCCCN1Cc1c(O)ccc2c(=O)c(Oc3ccccc3Cl)c(C(F)(F)F)oc12 (stereo not drawn),1.23% (inactive),
Cc1ccc(S(=O)(=O)c2nc(-c3cccs3)oc2N2CCCCC2)cc1,-22% (inactive),
CC(=O)c1ccc(NC(=O)CSc2nc3ccccc3c(=O)n2CCCN2CCOCC2)cc1,8.57% (inactive),
COc1ccc(-n2c(C)cc(C(=O)COC(=O)c3cc(OC)c(OC)cc3NC(=O)c3cccs3)c2C)cc1,-0.74% (inactive),
CCOC(=O)c1ccc(N2C(=O)c3n[nH]c(-c4ccco4)c3C2c2ccc(O)cc2)cc1 (stereo not drawn),-16.7% (inactive),
COc1cc(OC)c(OC)cc1/C=N/Nc1ncnc2c1[nH]c1ccc(C)cc12,1.21% (inactive),

SMILES,"activity change, negative = inhibition",Potency
Cc1ccccc1C(=O)Nc1cc(C)c(O)c(-c2nc3ccccc3o2)c1,6.96% (inactive),
CC1(C)C(=O)CCC2(C)C1=CCC1C2C(=O)CC2(C)C1CCC2(O)C(=O)CO (stereo not drawn),5.06% (inactive),
Cc1ccc(OC(=O)CSc2nnc(-c3cccs3)o2)cc1,1.89% (inactive),
Cn1c(=O)c2c(nc(SCC(=O)Nc3ccc(F)cc3)n2Cc2ccc(Cl)cc2)n(C)c1=O,-16.3% (inactive),
Cc1nn(-c2ccccc2)c2c1C(c1ccc(F)cc1)C(C#N)=C(N)O2 (stereo not drawn),11.2% (inactive),
Cc1cccc(C)c1NC(=O)COC(=O)c1c(C)nn(-c2ccccc2)c1C,-16.5% (inactive),
CC(C)Oc1ccc(CCC(=O)NNC(=S)NCc2ccccc2)cc1,-0.796% (inactive),
Cc1ccc(S(=O)(=O)N2CCN(c3nc(-n4cnc5ccccc54)nc4ccccc34)CC2)cc1,18.1% (inactive),
C/C(=N\NC(=O)Cc1ccc(Cl)cc1)c1ccccn1,,3.26 µM (active)
COc1cc(O)c2c(=O)c3c(O)c(O)ccc3oc2c1OC,12.7% (inactive),
CCC1([N+](=O)[O-])COC(c2ccc(C)cc2)OC1 (stereo not drawn),8.27% (inactive),
Cc1ccc(-n2c(=O)c3cccnc3n2CC(=O)NCc2ccc(F)cc2)cc1C,-7.78% (inactive),
C=CC(=O)Nc1ccc(Nc2ccnc(Nc3ccc(N4CCN(C)CC4)cc3)n2)cc1,,14.6 µM (active)
COc1ccc(CNC(=O)c2cc3c(s2)-c2ccccc2OC3)cc1,8.62% (inactive),
COc1ccc(S(=O)(=O)N2CCOCC2)cc1NC(=O)CSc1nnc(NC2CC2)s1,-0.078% (inactive),
O=C1CCCC2=C1[C@@]1(CCC(c3ccccc3)C1)N=C(Nc1nc3ccccc3o1)N2 (stereo partly drawn),-25.3% (inactive),
O=C(O)CSc1nccc2ccccc12,,16.4 µM (active)
Cc1ccc(F)cc1NC(=O)CCSc1nc(-c2ccco2)cc(C(F)(F)F)n1,-13.2% (inactive),
CC(C)(C)c1cc(C(=O)N/N=C/c2ccc([N+](=O)[O-])s2)n[nH]1,,20.6 µM (active)
O=C(Cc1ccc(-n2c(=O)[nH]c3ccccc3c2=O)cc1)N1CCN(c2cccc(Cl)c2)CC1,,16.4 µM (active)
COc1ccccc1CNC(=O)C(Cc1ccccc1)NS(=O)(=O)c1ccc2c(c1)oc(=O)n2C (stereo not drawn),18.2% (inactive),
CCCCNC(=O)c1ccc2c(c1)NC(=O)C(C(C)C)N2 (stereo not drawn),-6.85% (inactive),

SMILES,"activity change, negative = inhibition",Potency
Cc1ccccc1NC(=O)c1cc(S(=O)(=O)Nc2cccc(C(=O)O)c2)ccc1Cl,9.1% (inactive),
CCCCCn1c(=O)[nH]c2cc(C(=O)NCCN(C)CCCC)ccc2c1=O,7.46% [at 9.27 µM] (inactive),
Cc1oc2c(c1C(=O)N1CCOCC1)C(=O)c1ccccc1C2=O,,16.4 µM (active)
O=C1c2ccccc2[C@@H]2C[C@@H](O)[C@H](Nc3ccccc3Cl)CCN12,-2.43% (inactive),
COc1ccc(C2=Nn3c(nnc3-c3ccccc3O)SC2)cc1,-19.8% (inactive),
CC(=O)Nc1ccc(NC(=O)COc2ncnc3ccccc23)cc1,2.36% (inactive),
CCN(CC)CCN(C(=O)c1ccc(S(=O)(=O)N2CCOCC2)cc1)c1nc2cc3c(cc2s1)OCCO3,20.6% (inactive),
COc1cc2nc(NCC(C)c3ccccc3)n3nc(-c4ccccc4)nc3c2cc1OC (stereo not drawn),22% (inactive),
Cc1ccc(-c2nc(CS(=O)(=O)CC(=O)NCc3ccccc3Cl)c(C)o2)cc1,-22.6% (inactive),
CCCCCCCCn1c2c(c(=N)c3c1CCC3)CCCC2,,9.2 µM (active)
O=C(N/N=C/c1ccccn1)c1cccnc1,-21% (inactive),
Cc1ccccc1NC(=O)Cn1c(=O)n(CCc2ccccc2)c(=O)c2ccccc21,-2.38% (inactive),
Cc1ccc(S(=O)(=O)/N=C(\N)c2ccc(F)cc2)cc1,8.96% (inactive),
O=C(NCCCNc1ccc([N+](=O)[O-])cc1Cl)c1ccccc1F,-0.648% (inactive),
CN(C)Cc1cn(-c2ccccc2)nc1-c1ccccc1,-3.78% (inactive),
CCC(=O)N1CCc2cc(Br)cc(S(=O)(=O)CCC(=O)N3CCN(c4ccc(F)cc4)CC3)c21,3.12% [at 9.27 µM] (inactive),
COc1ccc(-n2c(SC)nc3sc4c(c3c2=O)CCN(C(C)=O)C4)cc1,1.06% [at 9.27 µM] (inactive),
COc1ccc(CCNc2nc(-c3ccc(F)cc3)cc(C(F)(F)F)n2)cc1OC,8.32% [at 9.27 µM] (inactive),
Cc1ccc(S(=O)(=O)c2nc(-c3cccs3)oc2NCc2cccnc2)cc1,1.51% (inactive),
CCN(CC)c1cc(NC2CCCCC2)c2c3c(onc13)-c1ccccc1C2=O,-11.4% (inactive),
COc1ccc(S(=O)(=O)Nc2cccc3c2O[C@H](CN(C)S(=O)(=O)c2ccc(OC)cc2)[C@@H](C)CN([C@H](C)CO)C3=O)cc1,-25% (inactive),
CCN(CC)S(=O)(=O)c1cccc(NC(=O)c2ccc(S(=O)(=O)N3CCCC3)cc2)c1,,23.1 µM (active)

SMILES,"activity change, negative = inhibition",Potency
CC(=O)O[C@]1(C(C)=O)CC[C@H]2[C@@H]3C=C(C)C4=CC(=O)CC[C@]4(C)[C@H]3CC[C@@]21C,,0.731 µM (active)
CCCCn1c(SCC(=O)N2CCCC2=O)nc2cc(S(N)(=O)=O)ccc21,10.2% (inactive),
CCN1CCN(c2cc(C)c3cc(NC(=O)c4cc(Cl)ccc4OC)ccc3n2)CC1,12% [at 9.27 µM] (inactive),
Cc1nc2ccccc2c(-c2ccccc2)c1C(=O)c1ccccc1,,23.1 µM (active)
COc1ccc(N(C)S(=O)(=O)c2ccc3c(c2)CC(C)N3C(=O)C2CC2)c(OC)c1 (stereo not drawn),-21.9% (inactive),
CC(NS(=O)(=O)c1ccc(Cl)cc1)C(=O)Nc1ccc2c(c1)OCCO2 (stereo not drawn),0.41% (inactive),
CCc1nn(CC(=O)Nc2cc(C)cc(C)c2)c(=O)c2cc3sccc3n12,9.2% (inactive),
Clc1ccc2c(c1)C1=C(C(c3ccncc3)O2)C(c2ccc(Br)cc2)n2ncnc2N1 (stereo not drawn),,13 µM (active)
O=C(Nc1ccn(Cc2ccccc2F)n1)c1ccc(COc2ccc(Cl)cc2Cl)o1,,25.9 µM (active)
CCN(Cc1ccccc1)C(=O)c1cn(-c2cccc(OC)c2)c(=O)c2ccccc12,22% (inactive),
CC1CCc2sc(C(=O)NCC(c3ccco3)N3CCCCC3)cc2C1 (stereo not drawn),-2.39% (inactive),
CCN(CC)S(=O)(=O)c1ccc(N(C)CCc2ccc(OC)c(OC)c2)nc1,-2.74% (inactive),
CCOC(=O)C1CCCN(C(=O)c2ccc3c(c2)sc2nc(-c4ccc(CC)cc4)cn23)C1 (stereo not drawn),-9.95% (inactive),
COc1cc(/C=N/NC(=O)Nc2ccccc2)ccc1OCCOc1ccccc1C,,14.6 µM (active)
COc1ccc(-c2cc(-c3nc(-c4cc(OC)c(OC)c(OC)c4)no3)[nH]n2)c(OC)c1,-8.11% (inactive),
CCOC(=O)c1c(C)[nH]c(C)c1S(=O)(=O)N1CCC(C(=O)Nc2ccc(C)c(Cl)c2)CC1,-27.4% (inactive),
CC1CCCC(NC(=O)c2cc(S(=O)(=O)N3CCCCC3)ccc2Cl)C1C (stereo not drawn),12.3% (inactive),
O=C(Nc1cccc(Cl)c1N1CCOCC1)c1ccc2c(c1)OCCO2,,23.1 µM (active)
CCc1cc2c(-c3ccccc3)cc(=O)oc2c2c1OCN(Cc1ccc(C)cc1)C2,8.44% (inactive),
COc1ccc(-n2c(=O)c3sc4ccccc4c3n(CC(=O)Nc3cccc(C)c3)c2=O)cc1,6.72% (inactive),
